From PubChem BioAssay (EPA / NIEHS)
Inconclusive results are not listed. Activity calls are given as the source filed them. Rule for the calls, unless noted: active = hit-call score of the fitted dose curve at least 0.9, where 1 is the maximum; inactive = score below 0.9.

Tests used:
[1] = read-out: Collagen I, COL1A1 (gene 1277); assay: BSK_MyoF_CollagenI: BioMAP Diversity Plus: MyoF Assay for Collagen I Biomarker Activity (AID 2284238); settings: primary human lung fibroblasts
Outline: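 Multiplexed primary human lung fibroblast system; Collagen I measured by ELISA at 24 h post-dose. Increases are referenced to DMSO.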

[2] = read-out: Collagen III, COL3A1 (gene 1281); assay: BSK_MyoF_CollagenIII: BioMAP Diversity Plus: MyoF Assay for Collagen III Biomarker Activity (AID 2284239); settings: primary human lung fibroblasts
Outline: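 Compounds are added to primary human lung fibroblasts and left for 24 hours. Collagen III is then quantified by ELISA. Analysis takes DMSO as baseline and fits increases in signal.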

[3] = read-out: Interleukin 17F (IL17F), IL17F (gene 112744); assay: BSK_BT_xIL17F: BioMAP Diversity Plus: BT Assay for Interleukin 17F (IL17F) Biomarker Activity (AID 2284243); settings: primary human B cells with PBMC
Outline: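 Measures secreted IL-17F from a human B cell plus PBMC co-culture at 24 h post-dose by Luminex xMAP, with DMSO defining baseline activity.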

[4] = read-out: Actin alpha 1 (ACTA1), ACTA1 (gene 58); assay: BSK_MyoF_ACTA1: BioMAP Diversity Plus: MyoF Assay for Actin alpha 1 (ACTA1) Biomarker Activity (AID 2284244); settings: primary human lung fibroblasts
Outline: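 Lung fibroblasts, human primary, 24 h compound exposure → a-SMA ELISA. Positive-direction fit vs DMSO control.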

[5] = read-out: Interleukin 2 (IL2), IL2 (gene 3558); assay: BSK_BT_xIL2: BioMAP Diversity Plus: BT Assay for Interleukin 2 (IL2) Biomarker Activity (AID 2284245); settings: primary human B cells with PBMC
Outline: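 B cell + PBMC co-culture (human primary), compound added, 24 h incubation; secreted IL-2 measured multiplexed on Luminex xMAP; gain-of-signal fit vs DMSO.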

[6] = read-out: Basic fibroblast growth factor (bFGF), FGF2 (gene 2247); assay: BSK_MyoF_bFGF: BioMAP Diversity Plus: MyoF Assay for Basic fibroblast growth factor (bFGF) Biomarker Activity (AID 2284246); settings: primary human lung fibroblasts
Outline: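 ELISA-measured bFGF level serves as the read-out, taken 24 h after chemical dosing of human lung fibroblasts. Values represent signal gain over the DMSO negative control.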

[7] = read-out: Collagen IV, COL4A1 (gene 1282); assay: BSK_MyoF_CollagenIV: BioMAP Diversity Plus: MyoF Assay for Collagen IV Biomarker Activity (AID 2284247); settings: primary human lung fibroblasts
Outline: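 Steps: dose human lung fibroblasts; culture 24 h; quantify Collagen IV by ELISA; fit increase versus DMSO control. Parallel SRB total-protein staining (0.1% SRB after 10% TCA fixation, 560 nm) tracks overt cytotoxicity.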

[8] = CCTE_Mundy_HCI_hNP1_Casp3_7: CCTE's Caspase-Glo 3/7 Assay in human neuroprogenitor cells for Apoptosis, Mundy Lab (AID 2284240)
Outline: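 Apoptosis is scored by activated caspase-3/7 luminescence in WA09-derived neural progenitor cells, measured 26.5 h after chemical dosing. Values represent gain of signal relative to DMSO vehicle.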

[9] = CCTE_Mundy_HCI_hNP1_CellTiter: CCTE's Cell Titer-Glo 2 Assay in human neuroprogenitor cells for Viability, Mundy Lab (AID 2284241; active = hit-call score of the fitted dose curve at least 0.9, where 1 is the maximum;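 note: a hit is a drop in ATP luminescence versus DMSO meaning reduced viability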)
Outline: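 Human neural progenitor cells (hNP1, WA09-derived) were plated on poly-L-ornithine/laminin and grown 40 to 44 hours at 37 °C, 5% CO2 before chemical addition. Twenty-four hours later, ATP was measured by CellTiter-Glo luminescence; loss of signal versus DMSO indicates reduced viability.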

[10] = CCTE_Mundy_HCI_Cortical_Synap_Neur_Matur_NeuronCount: CCTE's Synaptogenesis and Neurite Maturation Assay in rat cortical cells for Neuron Count, Mundy Lab (AID 2284242; active = hit-call score of the fitted dose curve at least 0.9, where 1 is the maximum;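 note: hits reduce neuron count versus DMSO baseline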)
Outline: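 Neuron number was scored by automated high-content imaging of Hoechst- and MAP2-labelled rat primary cortical cells. Glial growth was arrested with AraC at DIV 5, compounds were applied from DIV 7, and cultures ended at DIV 12.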

Measured: AC50

CCCCCc1ccc(O)cc1
active: [1] 24 µM | [2] 16.1 µM | [4] 11.3 µM | [6] 28 µM | [7] 20 µM
inactive: [3] | [5]

CC[N+](CC)(CC)Cc1ccccc1
not listed: [8] | [9] | [10]
inactive: all other assays above

Cc1ccc(N=Nc2c(O)ccc3ccccc23)c(C)c1
not listed: [8] | [9] | [10]
inactive: all other assays above

C=COC(=O)C(C)(C)CCCCCC
active: [1] 34.2 µM | [2] 31.9 µM | [4] 34.3 µM | [6] 34.8 µM | [7] 29.7 µM
inactive: [3] | [5]

CC(C)(C)c1ccc(O)c(O)c1
inactive: [5]
active: [1] 27.4 µM | [2] 29.2 µM | [3] 26 µM | [4] 29.6 µM | [6] 30.1 µM | [7] 16 µM

C[C@]12CC[C@@H]3c4ccc(O)cc4CC[C@H]3[C@@H]1C[C@@H](O)[C@@H]2O
not listed: [8] | [9] | [10]
inactive: all other assays above

CC(C)c1c(C(=O)Nc2ccccc2)c(-c2ccccc2)c(-c2ccc(F)cc2)n1CC[C@@H](O)C[C@@H](O)CC(=O)O
active: [8] 12.1 µM | [9] 12.8 µM | [10] 5.15 µM

O=C(CCCN1CCC(O)(c2ccc(Cl)cc2)CC1)c1ccc(F)cc1
active: [8] 70.7 µM | [10] 21.9 µM

Cc1cccc2c1ccc1ccccc12
active: [3] 20 µM
not listed: [8] | [9] | [10]
inactive: all other assays above

CCCCC(CC)C(=O)OCCOCCOCCOCCOC(=O)C(CC)CCCC (stereo not given)
active: [5] 0.016 µM
not listed: [8] | [9] | [10]
inactive: all other assays above

Oc1cc2ccccc2cc1O
not listed: [8] | [9] | [10]
inactive: all other assays above

OCCN1CN(CCO)CN(CCO)C1
active: [3] 20 µM | [5] 31.3 µM
inactive: [1] | [2] | [4] | [6] | [7]
